PPARg SRC-3 ag: agonists of human PPARgamma SRC-3 coactivator recruitment; P37231; biochemical PPARgamma/SRC-3 coactivator recruitment assay; activation, % at 8 µM; 200,000 tested, 0.26% active; AID 731; in the data active means activation above about 23%
Target sequence (P37231 whole entry, looked up): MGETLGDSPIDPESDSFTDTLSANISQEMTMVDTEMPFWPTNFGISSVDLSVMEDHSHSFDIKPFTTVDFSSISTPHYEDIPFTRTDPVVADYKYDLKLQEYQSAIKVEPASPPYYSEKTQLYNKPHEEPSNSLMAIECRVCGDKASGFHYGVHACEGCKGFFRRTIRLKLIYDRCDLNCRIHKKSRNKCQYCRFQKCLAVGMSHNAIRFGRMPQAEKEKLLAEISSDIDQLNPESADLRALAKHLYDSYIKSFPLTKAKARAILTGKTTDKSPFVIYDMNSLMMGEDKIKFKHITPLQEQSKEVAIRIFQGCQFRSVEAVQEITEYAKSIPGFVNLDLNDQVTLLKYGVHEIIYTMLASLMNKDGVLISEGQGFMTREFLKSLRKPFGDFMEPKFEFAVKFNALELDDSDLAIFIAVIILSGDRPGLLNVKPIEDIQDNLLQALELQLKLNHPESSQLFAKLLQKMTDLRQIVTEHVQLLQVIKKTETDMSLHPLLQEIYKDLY
SRC1 TRFRET art: counter-screen for PPARgamma SRC-1 recruitment agonists: TR-FRET artefact; 99,000 tested, 0.34% active; TR-FRET ratio at 8 µM; TR-FRET detection artefact counter-screen, emission ratio; stronger effect = higher value; in the data active means TR-FRET ratio above about 2300
SRC3 TRFRET art: flags TR-FRET format artefacts in PPARgamma SRC-3 recruitment agonist screen; AID 1048; TR-FRET ratio at 8 µM; TR-FRET artefact counter-screen, PPARgamma/SRC-3 format; stronger effect = higher value; 99,000 tested, 0.39% active; in the data active means TR-FRET ratio above about 2000
PPARg SRC-1 ag: agonists of human PPARgamma SRC-1 coactivator recruitment; activation, % at 8 µM; AID 631; 200,000 tested, 0.41% active; PPARgamma-SRC-1 coactivator recruitment biochemical assay; in the data active means activation above about 19%
TR-FRET SRC-2 ct: flags TR-FRET format artefacts in PPARgamma SRC-2 recruitment agonist screen. TR-FRET artefact counter-screen; stronger effect = higher value. TR-FRET ratio at 8 µM. 200,000 tested, 0.4% active. AID 1049; in the data active means TR-FRET ratio above about 2000
PPARg SRC2 recr: promotes SRC-2 coactivator recruitment by human PPARgamma; P37231; 200,000 tested, 0.34% active; activation, % at 8 µM; AID 1032; PPARgamma LBD-SRC-2 recruitment, biochemical
PPARg SRC2 conf: confirmation of agonists of SRC-2 recruitment by human PPARgamma. shares compounds with PPARg SRC-3 ag. biochemical SRC-2 recruitment by PPARgamma. activation, % at 8 µM. 790 tested, 52% active
PPARg SRC1 ag: confirmation of agonists of SRC-1 recruitment by human PPARgamma. 790 tested, 43% active. PPARgamma–SRC-1 coactivator recruitment biochemical assay. activation, % at 8 µM. shares compounds with PPARg SRC-3 ag; in the data active means activation above about 20%
PPARg SRC3 conf: human PPARgamma SRC-3 recruitment agonism, confirmation | shares compounds with PPARg SRC-3 ag | activation, % at 8 µM | biochemical PPARgamma-SRC-3 coactivator recruitment, agonist mode | 790 tested, 29% active; in the data active means activation above about 24%
A number is an active result; - = inactive; . = no result given. The list is not random: actives were taken first. Their share in the collection is about 0.84%. Unless noted, no stated cut-off is given here; in the data, active means activation above about 22%; inactive means the rest.

SMILES	PPARg SRC-3 ag	SRC1 TRFRET art	SRC3 TRFRET art	PPARg SRC-1 ag	TR-FRET SRC-2 ct	PPARg SRC2 recr	PPARg SRC2 conf	PPARg SRC1 ag	PPARg SRC3 conf
Cc1cccc(NC(=O)CSc2c3c(nc4ccccc24)CCC3)n1	-	-	-	-	-	-	.	.	.
COc1cnn(-c2ccc(C)cc2)c(=O)c1SCc1ccccc1	-	.	.	-	-	-	.	.	.
CCOc1cccc(C(=O)Nc2nnc(-c3ccco3)s2)c1	-	.	.	21.7	-	-	-	-	-
Cc1ccc(NS(=O)(=O)c2cc(C(=O)NCCSc3ccc(C)cc3)ccc2C)cc1	-	.	.	20	-	-	-	-	-
Cc1ccc2nc(-c3cccc(NC(=O)c4ccc5c(c4)OCCO5)c3)oc2c1	-	.	.	-	-	-	.	.	.
CCN(CC)CCNC(=O)CSc1c2c(nc3cc(Cl)ccc13)CCCC2	24.8	3055	2600	23.2	2230	46.5	32.6	22.1	-
Cc1onc(-c2ccccc2Cl)c1C(=O)Nc1nnc(-c2ccc(Cl)cc2Cl)s1	-	.	.	23	-	-	31	23	-
O=C1c2ccccc2-c2cccc(NS(=O)(=O)c3ccc(C(F)(F)F)cc3)c21	31	.	.	-	-	-	24	22	-
CC(C)c1[nH]nc2c1C(Cc1ccccc1)C(C#N)=C(N)O2 (stereo unspecified)	-	.	.	19	-	-	-	-	-
COc1ccccc1/C=N/NC(=O)CCn1cnc2ccccc21	-	-	-	-	-	-	.	.	.
COc1cc2c(cc1OC)C1=NC(=O)CN1C(SCc1ccccc1C)=N2	-	.	.	-	-	27	28	-	-
O=C(COC(=O)CCc1nc2ccccc2s1)NCc1ccco1	-	-	-	-	-	-	.	.	.
COc1ccc(Br)c(C(=O)NC2CCCC2)c1	-	-	-	-	-	-	.	.	.
Cc1cc(C)cc(OCC(=O)OCc2nnc(-c3ccccc3)o2)c1	-	-	-	-	-	-	.	.	.
CCCCCn1c(CN2CCN(C)CC2)nc2c1c(=O)n(C)c(=O)n2C	26	.	.	-	-	-	-	-	-
CN(C)c1ccc(N/C=C/C(=O)c2ccccc2)cc1	-	.	.	-	-	-	.	.	.
Cc1cc(N2C3CCC2CC(O)(c2ccc(F)cc2)C3)nc(-c2ccccc2)n1 (stereo unspecified)	-	.	.	-	-	-	.	.	.
CCc1nn(CC(=O)NCCCN(CC)Cc2ccccc2)c(=O)c2cc3sccc3n12	-	.	.	-	2044	-	.	.	.
CC(C)CC(NC(=O)C(NC(=O)C1OC2OC(C)(C)OC2C2OC(C)(C)OC12)C(C)C)C(=O)O (stereo unspecified)	-	-	-	-	-	-	.	.	.
Cc1ccc(Sc2c(O)c3ccccc3n(C)c2=O)cc1	-	-	2226	24	2048	26	22	-	-
COc1ccccc1NC(=O)CSc1ncnc2c1oc1ccccc12	-	.	.	-	-	-	.	.	.
CCCC(=O)NCc1ccc2c(c1)cc(C)n2C	-	.	.	-	-	-	.	.	.
CCOC(=O)CSc1nc(N)c(C(=O)Nc2ccc(N(C)C)cc2)s1	-	.	.	22	-	-	-	-	-
CCSc1cnn(-c2ccccc2)c(=O)c1SCC	122.7	.	.	68.1	3615	96.3	64.9	41.1	47.1
FC(F)Oc1ccccc1/C=N/n1cnc2ccccc21	-	-	-	-	-	-	.	.	.
CCn1c(=O)cc(SCC(=O)N2CCCCC2)c2ccccc21	52	.	.	44	2691	48	37	23	26
CN(C)c1ccc(N2CN=C3SCC(=O)N3C2)cc1	86.4	.	.	50.5	2229	64.1	-	-	-
CO/N=C/c1cccn1-c1nccc(OC)c1C#N	-	-	-	-	-	-	.	.	.
COc1cccc(OCC(=O)NNC(=S)Nc2ccc(Cl)cc2Cl)c1	-	-	-	-	-	-	.	.	.
Cn1c(=O)cc(SCC(=O)NCc2cccnc2)c2ccccc21	38	.	.	28	-	22	24	-	-
